Several values for one entry are separate records, joined by “and”; a condition that tells them apart may be missing. Equal entries are not always repeated. Results filed as inconclusive are left out. A call without a number means that no potency is given here. Activity calls are given as the source filed them. Calls follow the shape of the dose curve; as a rule, active = well fitted inhibition curve with a large enough effect; inconclusive = small, poorly fitted or top-dose-only effect; inactive = flat fitted curve, though single readings scatter.
Assays:
[1] = target: Calcium and integrin-binding protein 1 (Homo sapiens) (UniProt Q99828); experiment: Primary qHTS for Identification of Calcium Integrin Binding Protein 1 (CIB1) Competitor (AID 1508620);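 also: GST tagged CIB1 binding a fluorescein labelled alphaIIb integrin peptide tracer; top concentration of the series differs between compounds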
Outline: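 Fluorescence polarization competition: CIB1-GST (1 uM final) preincubated with compound 15 min at room temperature, then FITC-labeled alphaIIb peptide (100 nM final) added for another 15 min. Polarization read at Ex 480/Em 540.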

[2] = Primary qHTS for inhibitors of nuclear receptor binding SET domain protein 2 (NSD2) in an isogenic RCH-ACV NSD2 p.E1099K mutant (9B) (AID 1645876); also: nearly all actives have a fitted effect of over 70% in size; also: potency is read from the fitted curve at half-maximal effect

Chain of Calcium and integrin-binding protein 1 (Homo sapiens) (Q99828 whole entry, looked up): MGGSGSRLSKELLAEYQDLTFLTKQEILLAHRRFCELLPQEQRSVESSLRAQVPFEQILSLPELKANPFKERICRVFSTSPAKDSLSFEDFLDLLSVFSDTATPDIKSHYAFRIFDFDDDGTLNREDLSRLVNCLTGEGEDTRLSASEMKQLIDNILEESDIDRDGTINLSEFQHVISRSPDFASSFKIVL

Structure (SMILES): COc1cc(C2Oc3c(OC)cc(CCCO)cc3C2CO)ccc1O[C@H]1O[C@H](C)[C@@H](O)[C@H](O)[C@@H]1O (some centres undefined)
- Potency [1]: inactive
- Potency [2]: inactive

Structure (SMILES): Nc1ccc(/C=C/C(=O)NCc2cc3cc(-c4ccc(C(=O)N5CCC(F)(F)CC5)cc4)cc(-c4ccc(F)cc4)c3o2)cn1
- Potency [1]: inactive
- Potency [2]: 235 nM (active) and 231 nM (active)

Structure (SMILES): CC(O)/C=C/C1C(C)C(O[C@@H]2O[C@H](CO)[C@@H](O)[C@H](O)[C@H]2O)C(O)CC1(C)C (some centres undefined)
- Potency [1]: inactive
- Potency [2]: inactive

Structure (SMILES): C[C@@H]1O[C@@H](O[C@H]2[C@H](O)[C@@H](C(=O)O)O[C@@H](O[C@H]3CC[C@@]4(C)C(CC[C@]5(C)C4CC=C4C6CC(C)(C)CC[C@]6(C(=O)O)CC[C@]45C)C3(C)C)[C@@H]2O[C@@H]2OC[C@@H](O)[C@H](O)[C@H]2O)[C@H](O)[C@H](O)[C@H]1O (some centres undefined)
- Potency [1]: inactive
- outcome [2]: inactive [at 9.23 µM]

Structure (SMILES): C[C@]1(CO)CCC[C@]2(C)C3=C(CCC12)COC3 (some centres undefined)
- Potency [1]: inactive
- Potency [2]: inactive

Structure (SMILES): C=C(C)C1CC[C@]2(C(=O)O)CC[C@]3(C(=O)O)[C@H](CCC4[C@@]5(C)CC[C@H](O)C(C)(C)C5CC[C@]43C)C12 (some centres undefined)
- Potency [1]: inactive
- Potency [2]: inactive

Structure (SMILES): C=C1C[C@]23C[C@H]1CC[C@H]2[C@@]1(C)CCC[C@@]2(C)C(=O)O[C@@H]([C@@H]3O)[C@@H]12
- Potency [1]: inactive
- Potency [2]: inactive

Structure (SMILES): C/C1=C\CCC(C)CCO[C@@H]2O[C@H](CO[C@@H]3OC[C@H](O)[C@H](O)[C@H]3OC1=O)[C@@H](O)[C@H](O)[C@H]2O (some centres undefined)
- Potency [1]: inactive
- Potency [2]: inactive

Structure (SMILES): C=CC[C@]12C[C@@H](OC)C(=O)C(OC)=C1O[C@@H](c1cc(OC)c3c(c1)OCO3)[C@@H]2C
- Potency [1]: inactive
- Potency [2]: inactive

Structure (SMILES): C=C1CN(Cc2ccc(C(=O)Nc3ccccc3N)cc2)C(=O)c2ccccc21
- Potency [1]: inactive
- Potency [2]: 230 nM (active)

Structure (SMILES): C=C[C@H]1C(O[C@@H]2O[C@H](CO)[C@@H](O)[C@H](O)[C@H]2O)OC=C2C(=O)N3CCc4c([nH]c5ccccc45)C3CC21 (some centres undefined)
- Potency [1]: inactive
- Potency [2]: inactive

Structure (SMILES): CC1=CC(=O)CC(C)(C)[C@@]1(O)CC[C@@H](C)O[C@@H]1O[C@H](CO)[C@@H](O)[C@H](O)[C@H]1O
- Potency [1]: inactive
- Potency [2]: inactive
